# Data taken from PubChem BioAssay AID1159580 (chemical genetic matrix, 2015).
# Where “and” joins values, the source holds several entries; their conditions need not be identical. Equal values may be shown once. Screen size: about 5,500 compounds; about 2,000 (36%) were called active. Roughly 18% stayed inconclusive and do not appear here. The list shows a part of the results. Values without a mark were called inactive. Cut-off read from the data, not from the text of the source: active = normalized growth mostly below about 0.91 (no sharp cut-off); inconclusive = no clear call, values can overlap the other calls; inactive = mostly above about 0.92.
# Assay: chemical genetic growth profiling, strain panel (AID 1159580);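 note: tested at 20 µM; growth read once vehicle control cultures reached saturation at 30 °C; 1 = growth at the plate median or of vehicle wells; lower values mean less growth of the strain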
# Conditions: S. cerevisiae deletion strains, growth OD
smiles,measurement,setting,value
NCCCCCC(=O)O,normalized growth,"locus YAL013W, strain DEP1, active compounds read low",0.951
same,normalized growth,"locus YAL021C, strain ccr4, active compounds read low",0.99
same,normalized growth,"locus YAL026C, strain drs2, active compounds read low",1
same,normalized growth,"locus YAL030W, strain snc1, active compounds read low",0.989
same,normalized growth,"locus YAL040C, strain CLN3, active compounds read low",0.979
same,normalized growth,"locus YBL061C, strain skt5, active compounds read low",1
same,normalized growth,"locus YBR009C, strain hhf1, active compounds read low",1
same,normalized growth,"locus YBR021W, strain FUR4, active compounds read low",0.706 (active)
same,normalized growth,"locus YBR023C, strain chs3, active compounds read low",1
same,normalized growth,"locus YBR171W, strain sec66, active compounds read low",0.991
same,normalized growth,"locus YBR229C, strain ROT2, active compounds read low",0.988
same,normalized growth,"locus YBR231C, strain swc5, active compounds read low",1.01
same,normalized growth,"locus YBR279W, strain paf1, active compounds read low",0.996
same,normalized growth,"locus YCL011C, strain gbp2, active compounds read low",0.994
same,normalized growth,"locus YCL016C, strain dcc1, active compounds read low",1.01
same,normalized growth,"locus YCL029C, strain bik1, active compounds read low",0.999
same,normalized growth,"locus YCL061C, strain MRC1 (second series), active compounds read low",0.983
same,normalized growth,"locus YCL069W, strain vba3, active compounds read low",0.995
same,normalized growth,"locus YCR088W, strain abp1, active compounds read low",0.995
same,normalized growth,"locus YDL005C, strain med2, active compounds read low",1.01
same,normalized growth,"locus YDL035C, strain GPR1, active compounds read low",0.963
same,normalized growth,"locus YDL040C, strain nat1, active compounds read low",0.997
same,normalized growth,"locus YDL074C, strain BRE1, active compounds read low",0.964
same,normalized growth,"locus YDL101C, strain DUN1, active compounds read low",1.01
same,normalized growth,"locus YDL134C, strain PPH21, active compounds read low",0.979
same,normalized growth,"locus YDL185W, strain tfp1, active compounds read low",1.01
same,normalized growth,"locus YDL192W, strain arf1, active compounds read low",1.01
same,normalized growth,"locus YDR001C, strain nth1, active compounds read low",1.03
same,normalized growth,"locus YDR069C, strain doa4, active compounds read low",1.01
same,normalized growth,"locus YDR101C, strain arx1, active compounds read low",0.981
same,normalized growth,"locus YDR137W, strain rgp1, active compounds read low",0.972
same,normalized growth,"locus YDR150W, strain NUM1, active compounds read low",0.974
same,normalized growth,"locus YDR159W, strain sac3, active compounds read low",1
same,normalized growth,"locus YDR162C, strain NBP2, active compounds read low",0.985
same,normalized growth,"locus YDR195W, strain ref2",0.976
same,normalized growth,"locus YDR297W, strain sur2, active compounds read low",0.998
same,normalized growth,"locus YDR318W, strain mcm21, active compounds read low",1.01
same,normalized growth,"locus YDR334W, strain swr1, active compounds read low",1.02
same,normalized growth,"locus YDR335W, strain msn5, active compounds read low",1.01
same,normalized growth,"locus YDR363W, strain ESC2, active compounds read low",1.01
same,normalized growth,"locus YDR388W, active compounds read low",0.998
same,normalized growth,"locus YDR392W, strain spt3, active compounds read low",0.965
same,normalized growth,"locus YDR502C, strain sam2, active compounds read low",1
same,normalized growth,"locus YEL003W, strain gim4, active compounds read low",1
same,normalized growth,"locus YEL037C, strain rad23, active compounds read low",0.999
same,normalized growth,"locus YEL061C, strain CIN8 (second series), active compounds read low",1
same,normalized growth,"locus YEL061C, strain CIN8, active compounds read low",0.995
same,normalized growth,"locus YER002W, strain NOP16, active compounds read low",0.992
same,normalized growth,"locus YER015W, strain faa2, active compounds read low",1
same,normalized growth,"locus YER016W, strain bim1, active compounds read low",0.966
same,normalized growth,"locus YER110C, active compounds read low",1.01
same,normalized growth,"locus YER111C, strain swi4, active compounds read low",1.01
same,normalized growth,"locus YER155C, strain BEM2 (second series), active compounds read low",0.976
same,normalized growth,"locus YER155C, strain BEM2, active compounds read low",0.992
same,normalized growth,"locus YER167W, strain BCK2, active compounds read low",0.99
same,normalized growth,"locus YFR010W, strain ubp6, active compounds read low",1.03
same,normalized growth,"locus YGL078C, strain dbp3, active compounds read low",1
same,normalized growth,"locus YGL086W, strain mad1, active compounds read low",1
same,normalized growth,"locus YGL167C, strain pmr1, active compounds read low",1
same,normalized growth,"locus YGL173C, strain kem1, active compounds read low",1
same,normalized growth,"locus YGL227W, strain vid30, active compounds read low",0.998
same,normalized growth,"locus YGL240W, strain doc1, active compounds read low",1.03
same,normalized growth,"locus YGL248W, strain PDE1, active compounds read low",0.987
same,normalized growth,"locus YGL253W, strain hxk2, active compounds read low",1
same,normalized growth,"locus YGR078C, strain PAC10, active compounds read low",0.997
same,normalized growth,"locus YGR135W, strain pre9, active compounds read low",1
same,normalized growth,"locus YGR252W, strain gcn5, active compounds read low",0.907
same,normalized growth,"locus YHR013C, strain ard1, active compounds read low",1
same,normalized growth,"locus YHR027C, strain rpn1, active compounds read low",0.999
same,normalized growth,"locus YHR030C, strain SLT2, active compounds read low",0.999 and 1
same,normalized growth,"locus YHR079C, strain IRE1 (second series), active compounds read low",1.01
same,normalized growth,"locus YHR079C, strain IRE1, active compounds read low",1.04
same,normalized growth,"locus YHR094C, strain hxt1, active compounds read low",1
same,normalized growth,"locus YHR129C, strain ARP1, active compounds read low",0.998
same,normalized growth,"locus YHR142W, strain chs7, active compounds read low",1
same,normalized growth,"locus YHR200W, strain rpn10, active compounds read low",1.01
same,normalized growth,"locus YIL066C, strain RNR3, active compounds read low",0.962
same,normalized growth,"locus YIL073C, strain SPO22, active compounds read low",1.03
same,normalized growth,"locus YIL125W, strain kgd1, active compounds read low",1.01
same,normalized growth,"locus YIR030C, strain dcg1, active compounds read low",1.01
same,normalized growth,"locus YJL092W, strain hpr5, active compounds read low",1.03
same,normalized growth,"locus YJL095W, strain BCK1 (second series), active compounds read low",0.985
same,normalized growth,"locus YJL095W, strain BCK1, active compounds read low",0.995 and 1.03
same,normalized growth,"locus YJL115W, strain asf1, active compounds read low",1.01
same,normalized growth,"locus YJL129C, strain trk1, active compounds read low",1.01
same,normalized growth,"locus YJL134W, strain LCB3, active compounds read low",0.992
same,normalized growth,"locus YJL154C, strain vps35, active compounds read low",0.998
same,normalized growth,"locus YJL164C, strain tpk1, active compounds read low",0.996
same,normalized growth,"locus YJL166W, strain qcr8, active compounds read low",1.02
same,normalized growth,"locus YJL168C, strain set2, active compounds read low",1.01
same,normalized growth,"locus YJL187C, strain SWE1 (second series), active compounds read low",0.992
same,normalized growth,"locus YJR043C, strain POL32, active compounds read low",0.952
same,normalized growth,"locus YJR066W, strain TOR1, active compounds read low",0.993
same,normalized growth,"locus YKL009W, strain mrt4, active compounds read low",1.04
same,normalized growth,"locus YKL068W, active compounds read low",0.994
same,normalized growth,"locus YKL085W, strain MDH1 (second series), active compounds read low",1.01
same,normalized growth,"locus YKL085W, strain MDH1, active compounds read low",1.01
same,normalized growth,"locus YKL160W, strain elf1, active compounds read low",0.996
same,normalized growth,"locus YKR001C, strain vps1, active compounds read low",1.04
same,normalized growth,"locus YKR026C, strain gcn3, active compounds read low",1
same,normalized growth,"locus YKR091W, strain srl3, active compounds read low",0.993
same,normalized growth,"locus YLL001W, strain dnm1, active compounds read low",1
same,normalized growth,"locus YLL026W, active compounds read low",1
same,normalized growth,"locus YLL041C, strain sdh2, active compounds read low",0.999
same,normalized growth,"locus YLR027C, strain aat2, active compounds read low",1
same,normalized growth,"locus YLR039C, strain RIC1, active compounds read low",1.01
same,normalized growth,"locus YLR058C, strain SHM2, active compounds read low",0.992
same,normalized growth,"locus YLR102C, strain apc9, active compounds read low",1
same,normalized growth,"locus YLR113W, strain HOG1, active compounds read low",1.02
same,normalized growth,"locus YLR221C, strain rsa3, active compounds read low",0.987
same,normalized growth,"locus YLR258W, strain gsy2, active compounds read low",0.995
same,normalized growth,"locus YLR262C, strain YPT6 (second series), active compounds read low",0.996
same,normalized growth,"locus YLR262C, strain YPT6, active compounds read low",1.05
same,normalized growth,"locus YLR268W, strain sec22, active compounds read low",0.991
same,normalized growth,"locus YLR320W, strain mms22, active compounds read low",0.992
same,normalized growth,"locus YLR330W, strain CHS5, active compounds read low",0.997
same,normalized growth,"locus YLR342W, strain FKS1 (second series), active compounds read low",0.942
same,normalized growth,"locus YLR342W, strain FKS1, active compounds read low",1.01
same,normalized growth,"locus YLR357W, strain rsc2, active compounds read low",1.02
same,normalized growth,"locus YLR370C, strain arc18, active compounds read low",1.02
same,normalized growth,"locus YLR371W, strain rom2, active compounds read low",1.01
same,normalized growth,"locus YLR384C, strain iki3, active compounds read low",1.01
same,normalized growth,"locus YLR418C, strain cdc73, active compounds read low",0.958
same,normalized growth,"locus YML016C, strain PPZ1, active compounds read low",0.996
same,normalized growth,"locus YML032C, strain rad52, active compounds read low",1.01
same,normalized growth,"locus YML120C, strain ndi1, active compounds read low",1
same,normalized growth,"locus YML124C, strain tub3, active compounds read low",1
same,normalized growth,"locus YMR058W, strain fet3, active compounds read low",1.02
same,normalized growth,"locus YMR078C, strain ctf18, active compounds read low",1.02
same,normalized growth,"locus YMR125W, strain sto1, active compounds read low",0.988
same,normalized growth,"locus YMR129W, active compounds read low",0.998
same,normalized growth,"locus YMR205C, strain PFK2, active compounds read low",1
same,normalized growth,"locus YMR223W, strain ubp8, active compounds read low",1.01
same,normalized growth,"locus YMR231W, strain pep5, active compounds read low",1
same,normalized growth,"locus YMR263W, strain SAP30, active compounds read low",0.99 and 0.985
same,normalized growth,"locus YMR307W, strain GAS1, active compounds read low",0.893
same,normalized growth,"locus YNL067W, strain RPL9B, active compounds read low",0.977
same,normalized growth,"locus YNL071W, strain lat1, active compounds read low",0.991
same,normalized growth,"locus YNL128W, strain TEP1, active compounds read low",1
same,normalized growth,"locus YNL153C, strain GIM3, active compounds read low",0.995 and 0.976
same,normalized growth,"locus YNL175C, strain NOP13, active compounds read low",0.985
same,normalized growth,"locus YNL183C, strain NPR1, active compounds read low",0.978
same,normalized growth,"locus YNL197C, strain WHI3, active compounds read low",1.01
same,normalized growth,"locus YNL209W, strain ssb2, active compounds read low",0.998
same,normalized growth,"locus YNL224C, strain SQS1, active compounds read low",1.02
same,normalized growth,"locus YNL233W, strain BNI4, active compounds read low",0.994
same,normalized growth,"locus YNL248C, strain rpa49, active compounds read low",0.926
same,normalized growth,"locus YNL250W, strain rad50, active compounds read low",1.01
same,normalized growth,"locus YNL271C, strain bni1, active compounds read low",1.02
same,normalized growth,"locus YNL298W, strain CLA4, active compounds read low",1
same,normalized growth,"locus YNL307C, strain MCK1, active compounds read low",0.998
same,normalized growth,"locus YNL322C, strain KRE1 (second series), active compounds read low",1.02
same,normalized growth,"locus YNR049C, strain mso1, active compounds read low",1.02
same,normalized growth,"locus YNR052C, strain pop2, active compounds read low",1.01
same,normalized growth,"locus YOL012C, strain htz1",0.774
same,normalized growth,"locus YOL147C, strain pex11, active compounds read low",1.01
same,normalized growth,"locus YOR001W, strain rrp6, active compounds read low",1.01
same,normalized growth,"locus YOR061W, strain CKA2, active compounds read low",0.994
same,normalized growth,"locus YOR069W, strain VPS5, active compounds read low",0.994
same,normalized growth,"locus YOR070C, strain gyp1, active compounds read low",0.986
same,normalized growth,"locus YOR080W, strain dia2, active compounds read low",1
same,normalized growth,"locus YOR083W, strain WHI5 (second series), active compounds read low",0.991
same,normalized growth,"locus YOR083W, strain WHI5, active compounds read low",1
same,normalized growth,"locus YOR106W, strain vam3, active compounds read low",1.02
same,normalized growth,"locus YOR136W, strain idh2, active compounds read low",1.03
same,normalized growth,"locus YOR144C, strain elg1, active compounds read low",1
same,normalized growth,"locus YOR184W, strain ser1, active compounds read low",1
same,normalized growth,"locus YOR231W, strain MKK1, active compounds read low",1.04
same,normalized growth,"locus YOR265W, strain rbl2, active compounds read low",0.994
same,normalized growth,"locus YOR270C, strain vph1, active compounds read low",1.01
same,normalized growth,"locus YOR290C, strain snf2, active compounds read low",0.992
same,normalized growth,"locus YOR316C, strain cot1, active compounds read low",1
same,normalized growth,"locus YPL051W, strain arl3, active compounds read low",1
same,normalized growth,"locus YPL055C, strain LGE1, active compounds read low",0.959 and 1.01
same,normalized growth,"locus YPL078C, strain atp4, active compounds read low",1.01
same,normalized growth,"locus YPL106C, strain sse1, active compounds read low",1
same,normalized growth,"locus YPL240C, strain hsp82, active compounds read low",1.02
same,normalized growth,"locus YPL256C, strain CLN2, active compounds read low",1.04
same,normalized growth,"locus YPR119W, strain clb2, active compounds read low",1.01
same,normalized growth,"locus YPR141C, strain kar3, active compounds read low",1.02
same,normalized growth,"locus YPR163C, strain tif3, active compounds read low",1
same,normalized growth,"locus YPR167C, strain met16, active compounds read low",1.01
same,normalized growth,"strain wtn01, active compounds read low",0.997
